Target: T1, FLI1 (Homo sapiens, UniProt Q01543 1-452)
T1 sequence: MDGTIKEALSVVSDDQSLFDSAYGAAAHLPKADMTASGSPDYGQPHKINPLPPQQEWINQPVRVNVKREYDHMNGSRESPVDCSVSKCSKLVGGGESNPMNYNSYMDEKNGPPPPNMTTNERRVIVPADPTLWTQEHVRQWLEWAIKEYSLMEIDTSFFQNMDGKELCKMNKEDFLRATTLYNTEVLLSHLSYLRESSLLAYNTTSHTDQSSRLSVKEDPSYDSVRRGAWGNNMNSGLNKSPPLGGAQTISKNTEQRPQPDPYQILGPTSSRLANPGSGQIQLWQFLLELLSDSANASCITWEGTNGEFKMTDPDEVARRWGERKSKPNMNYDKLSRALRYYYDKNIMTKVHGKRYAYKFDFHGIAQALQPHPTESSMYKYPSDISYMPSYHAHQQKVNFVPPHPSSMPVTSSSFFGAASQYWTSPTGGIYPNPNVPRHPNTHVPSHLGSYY
Test: DAPPL (digital affinity profiling via proximity ligation, sequencing); 10 mM Tris-HCl pH 7.5, 50 mM NaCl, 1 mM DTT, 4% glycerol, room temperature, 30 min; GST-TFs on glutathione beads, 16-mer random dsDNA library, 0.1% formaldehyde crosslink after washing; high values mean tight binding
Conditions: protein: recombinant; tags: N-terminal GST; dsDNA, one strand shown
Summary of the method: (§1)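 Beads coated with glutathione captured GST-fused human transcription factors that had been expressed in yeast, and the factors were then given DNA barcodes and pooled with a tag-only sample. The pools were incubated with 200 nmole of a random double-stranded 16-mer DNA library in Tris/NaCl/DTT/glycerol buffer for 30 min at room temperature, washed, crosslinked with 0.1% formaldehyde and proximity-ligated with BsaI/T4 ligase at 37 °C for 1 h. PCR amplification and Illumina NextSeq500 sequencing came last. Binding signal is each hexamer's read frequency for a factor divided by its frequency for the tag-only sample.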

Sequence | binding signal
AACGAC | 1.14 fold enrichment (6-mer frequency, TF over GST control)
CGCCGA | 1.19 fold enrichment (6-mer frequency, TF over GST control)
CGCCGC | 1.35 fold enrichment (6-mer frequency, TF over GST control)
TAATGA | 1.09 fold enrichment (6-mer frequency, TF over GST control)
CCGTAA | 1.09 fold enrichment (6-mer frequency, TF over GST control)
ATTACT | 1.3 fold enrichment (6-mer frequency, TF over GST control)
CTGGCC | 1.22 fold enrichment (6-mer frequency, TF over GST control)
ATAGCA | 1.17 fold enrichment (6-mer frequency, TF over GST control)
CCATTG | 1.33 fold enrichment (6-mer frequency, TF over GST control)
TCTATA | 1.09 fold enrichment (6-mer frequency, TF over GST control)
CTTACA | 1.28 fold enrichment (6-mer frequency, TF over GST control)
AACGAA | 1.07 fold enrichment (6-mer frequency, TF over GST control)
CCTCTG | 1.57 fold enrichment (6-mer frequency, TF over GST control)
GAAAAA | 1.07 fold enrichment (6-mer frequency, TF over GST control)
AGATGC | 1.13 fold enrichment (6-mer frequency, TF over GST control)
TACTAA | 1.2 fold enrichment (6-mer frequency, TF over GST control)
CTCCGT | 1.32 fold enrichment (6-mer frequency, TF over GST control)
TGCGAC | 1.2 fold enrichment (6-mer frequency, TF over GST control)
GAACTT | 1.68 fold enrichment (6-mer frequency, TF over GST control)
ATCGCT | 1.09 fold enrichment (6-mer frequency, TF over GST control)

Sequence | binding signal
AAGTAG | 1.12 fold enrichment (6-mer frequency, TF over GST control)
AACAGC | 1.1 fold enrichment (6-mer frequency, TF over GST control)
TACTGC | 1.22 fold enrichment (6-mer frequency, TF over GST control)
GCCGAT | 1.14 fold enrichment (6-mer frequency, TF over GST control)
CCTCAA | 1.47 fold enrichment (6-mer frequency, TF over GST control)
GCACTG | 1.18 fold enrichment (6-mer frequency, TF over GST control)
TTTCGC | 1.11 fold enrichment (6-mer frequency, TF over GST control)
ATCTAC | 1.2 fold enrichment (6-mer frequency, TF over GST control)
CACTCT | 1.27 fold enrichment (6-mer frequency, TF over GST control)
ATTATC | 1.35 fold enrichment (6-mer frequency, TF over GST control)
GGCACT | 1.24 fold enrichment (6-mer frequency, TF over GST control)
TCAACG | 1.12 fold enrichment (6-mer frequency, TF over GST control)
TCCACT | 1.47 fold enrichment (6-mer frequency, TF over GST control)
ACAATG | 1.1 fold enrichment (6-mer frequency, TF over GST control)
AGTTTC | 1.23 fold enrichment (6-mer frequency, TF over GST control)
AACAAG | 1.08 fold enrichment (6-mer frequency, TF over GST control)
ACCTCC | 1.38 fold enrichment (6-mer frequency, TF over GST control)
CGATAG | 1.07 fold enrichment (6-mer frequency, TF over GST control)
AGTACT | 1.22 fold enrichment (6-mer frequency, TF over GST control)

Target: T2, ELK1 (Homo sapiens, UniProt P19419 1-428)
T2 sequence: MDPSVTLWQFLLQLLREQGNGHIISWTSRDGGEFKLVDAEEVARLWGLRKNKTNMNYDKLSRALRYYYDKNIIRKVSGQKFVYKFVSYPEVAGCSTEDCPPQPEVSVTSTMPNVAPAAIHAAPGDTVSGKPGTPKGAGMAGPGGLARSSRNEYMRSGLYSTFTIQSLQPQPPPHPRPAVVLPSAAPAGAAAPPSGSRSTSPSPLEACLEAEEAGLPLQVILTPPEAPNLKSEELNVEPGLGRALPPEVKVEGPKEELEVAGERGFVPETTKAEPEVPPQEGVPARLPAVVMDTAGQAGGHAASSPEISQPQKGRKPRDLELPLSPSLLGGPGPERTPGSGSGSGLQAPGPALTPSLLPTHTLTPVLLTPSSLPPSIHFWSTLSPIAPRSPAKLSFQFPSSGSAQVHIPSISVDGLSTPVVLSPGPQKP
Test: as above
Conditions: protein: recombinant; tags: N-terminal GST; dsDNA, one strand shown
Summary of the method: as §1

Sequence | binding signal
AACGAC | 1.19 fold enrichment (6-mer frequency, TF over GST control)
CGCCGA | 1.2 fold enrichment (6-mer frequency, TF over GST control)
CGCCGC | 1.1 fold enrichment (6-mer frequency, TF over GST control)
TAATGA | 1.21 fold enrichment (6-mer frequency, TF over GST control)
CCGTAA | 1.1 fold enrichment (6-mer frequency, TF over GST control)
ATTACT | 1.12 fold enrichment (6-mer frequency, TF over GST control)
CTGGCC | 1.13 fold enrichment (6-mer frequency, TF over GST control)
ATAGCA | 1.14 fold enrichment (6-mer frequency, TF over GST control)
CCATTG | 1.16 fold enrichment (6-mer frequency, TF over GST control)
TCTATA | 1.13 fold enrichment (6-mer frequency, TF over GST control)
CTTACA | 1.3 fold enrichment (6-mer frequency, TF over GST control)
AACGAA | 1.14 fold enrichment (6-mer frequency, TF over GST control)
CCTCTG | 1.75 fold enrichment (6-mer frequency, TF over GST control)
GAAAAA | 1.13 fold enrichment (6-mer frequency, TF over GST control)
AGATGC | 1.14 fold enrichment (6-mer frequency, TF over GST control)
TACTAA | 1.23 fold enrichment (6-mer frequency, TF over GST control)
CTCCGT | 1.28 fold enrichment (6-mer frequency, TF over GST control)
TGCGAC | 1.25 fold enrichment (6-mer frequency, TF over GST control)
GAACTT | 1.65 fold enrichment (6-mer frequency, TF over GST control)
ATCGCT | 1.09 fold enrichment (6-mer frequency, TF over GST control)

Sequence | binding signal
AAGTAG | 1.21 fold enrichment (6-mer frequency, TF over GST control)
AACAGC | 1.1 fold enrichment (6-mer frequency, TF over GST control)
TACTGC | 1.22 fold enrichment (6-mer frequency, TF over GST control)
GCCGAT | 1.09 fold enrichment (6-mer frequency, TF over GST control)
CCTCAA | 1.32 fold enrichment (6-mer frequency, TF over GST control)
GCACTG | 1.12 fold enrichment (6-mer frequency, TF over GST control)
TTTCGC | 1.12 fold enrichment (6-mer frequency, TF over GST control)
ATCTAC | 1.38 fold enrichment (6-mer frequency, TF over GST control)
CACTCT | 1.25 fold enrichment (6-mer frequency, TF over GST control)
ATTATC | 1.35 fold enrichment (6-mer frequency, TF over GST control)
GGCACT | 1.21 fold enrichment (6-mer frequency, TF over GST control)
TCAACG | 1.05 fold enrichment (6-mer frequency, TF over GST control)
TCCACT | 1.52 fold enrichment (6-mer frequency, TF over GST control)
ACAATG | 1.06 fold enrichment (6-mer frequency, TF over GST control)
AGTTTC | 1.28 fold enrichment (6-mer frequency, TF over GST control)
AACAAG | 1.08 fold enrichment (6-mer frequency, TF over GST control)
ACCTCC | 1.42 fold enrichment (6-mer frequency, TF over GST control)
CGATAG | 1.11 fold enrichment (6-mer frequency, TF over GST control)
AGTACT | 1.41 fold enrichment (6-mer frequency, TF over GST control)

Target: T3, GABPA (Homo sapiens, UniProt Q06546 1-454)
T3 sequence: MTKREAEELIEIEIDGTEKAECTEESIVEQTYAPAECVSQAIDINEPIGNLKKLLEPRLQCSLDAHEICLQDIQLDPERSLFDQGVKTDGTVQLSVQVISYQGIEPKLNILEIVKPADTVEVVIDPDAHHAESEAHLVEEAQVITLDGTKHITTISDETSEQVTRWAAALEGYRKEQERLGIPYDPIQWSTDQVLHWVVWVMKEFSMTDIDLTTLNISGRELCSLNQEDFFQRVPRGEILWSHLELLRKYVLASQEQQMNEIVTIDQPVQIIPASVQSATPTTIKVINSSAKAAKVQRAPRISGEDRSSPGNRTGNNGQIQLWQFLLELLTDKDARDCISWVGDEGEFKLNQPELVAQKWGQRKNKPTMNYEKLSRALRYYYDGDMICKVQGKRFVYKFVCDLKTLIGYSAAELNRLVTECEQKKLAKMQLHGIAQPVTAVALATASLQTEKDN
Test: as above
Conditions: protein: recombinant; tags: N-terminal GST; dsDNA, one strand shown
Summary of the method: as §1

Sequence | binding signal
AACGAC | 1.18 fold enrichment (6-mer frequency, TF over GST control)
CGCCGA | 1.26 fold enrichment (6-mer frequency, TF over GST control)
CGCCGC | 1.19 fold enrichment (6-mer frequency, TF over GST control)
TAATGA | 1.26 fold enrichment (6-mer frequency, TF over GST control)
CCGTAA | 1.1 fold enrichment (6-mer frequency, TF over GST control)
ATTACT | 1.29 fold enrichment (6-mer frequency, TF over GST control)
CTGGCC | 1.19 fold enrichment (6-mer frequency, TF over GST control)
ATAGCA | 1.19 fold enrichment (6-mer frequency, TF over GST control)
CCATTG | 1.32 fold enrichment (6-mer frequency, TF over GST control)
TCTATA | 1.11 fold enrichment (6-mer frequency, TF over GST control)
CTTACA | 1.32 fold enrichment (6-mer frequency, TF over GST control)
AACGAA | 1.15 fold enrichment (6-mer frequency, TF over GST control)
CCTCTG | 1.63 fold enrichment (6-mer frequency, TF over GST control)
GAAAAA | 1.11 fold enrichment (6-mer frequency, TF over GST control)
AGATGC | 1.05 fold enrichment (6-mer frequency, TF over GST control)
TACTAA | 1.36 fold enrichment (6-mer frequency, TF over GST control)
CTCCGT | 1.22 fold enrichment (6-mer frequency, TF over GST control)
TGCGAC | 1.21 fold enrichment (6-mer frequency, TF over GST control)
GAACTT | 1.62 fold enrichment (6-mer frequency, TF over GST control)
ATCGCT | 1.09 fold enrichment (6-mer frequency, TF over GST control)

Sequence | binding signal
AAGTAG | 1.2 fold enrichment (6-mer frequency, TF over GST control)
AACAGC | 1.17 fold enrichment (6-mer frequency, TF over GST control)
TACTGC | 1.17 fold enrichment (6-mer frequency, TF over GST control)
GCCGAT | 1.21 fold enrichment (6-mer frequency, TF over GST control)
CCTCAA | 1.46 fold enrichment (6-mer frequency, TF over GST control)
GCACTG | 1.14 fold enrichment (6-mer frequency, TF over GST control)
TTTCGC | 1.06 fold enrichment (6-mer frequency, TF over GST control)
ATCTAC | 1.22 fold enrichment (6-mer frequency, TF over GST control)
CACTCT | 1.19 fold enrichment (6-mer frequency, TF over GST control)
ATTATC | 1.34 fold enrichment (6-mer frequency, TF over GST control)
GGCACT | 1.28 fold enrichment (6-mer frequency, TF over GST control)
TCAACG | 1.09 fold enrichment (6-mer frequency, TF over GST control)
TCCACT | 1.51 fold enrichment (6-mer frequency, TF over GST control)
ACAATG | 1.17 fold enrichment (6-mer frequency, TF over GST control)
AGTTTC | 1.29 fold enrichment (6-mer frequency, TF over GST control)
AACAAG | 1.15 fold enrichment (6-mer frequency, TF over GST control)
ACCTCC | 1.43 fold enrichment (6-mer frequency, TF over GST control)
CGATAG | 1.18 fold enrichment (6-mer frequency, TF over GST control)
AGTACT | 1.19 fold enrichment (6-mer frequency, TF over GST control)
